The record followed here is article PMC7862700, “An all-to-all approach to the identification of sequence-specific readers for epigenetic DNA modifications on cytosine”.

What all share (test): DAPPL (digital affinity profiling via proximity ligation, sequencing); 10 mM Tris-HCl pH 7.5, 50 mM NaCl, 1 mM DTT, 4% glycerol, room temperature, 30 min; GST-TFs on glutathione beads, 16-mer random dsDNA library, 0.1% formaldehyde crosslink after washing; high values mean tight binding
What all share (conditions): protein: recombinant; tags: N-terminal GST; dsDNA, one strand shown

In one assay the target is T1, FLI1 (Homo sapiens, UniProt Q01543 1-452).
T1 sequence: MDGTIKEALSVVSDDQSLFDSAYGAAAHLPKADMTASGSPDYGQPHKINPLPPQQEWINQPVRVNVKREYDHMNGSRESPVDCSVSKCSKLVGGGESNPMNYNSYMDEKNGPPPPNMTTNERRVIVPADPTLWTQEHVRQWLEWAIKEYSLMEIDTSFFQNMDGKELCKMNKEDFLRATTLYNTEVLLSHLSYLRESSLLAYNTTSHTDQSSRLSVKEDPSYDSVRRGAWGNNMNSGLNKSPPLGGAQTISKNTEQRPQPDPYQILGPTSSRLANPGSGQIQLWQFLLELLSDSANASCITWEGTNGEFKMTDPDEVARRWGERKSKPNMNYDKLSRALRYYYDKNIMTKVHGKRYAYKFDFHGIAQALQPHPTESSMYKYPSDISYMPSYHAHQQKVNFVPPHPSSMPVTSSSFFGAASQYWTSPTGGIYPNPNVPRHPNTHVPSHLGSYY
In outline:
(§1)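 Binding signal is each hexamer's read frequency for a factor divided by its frequency in the tag-only sample. The factors were GST-fused human transcription factors from yeast, captured on glutathione beads, DNA-barcoded and pooled with that sample. Pools were incubated with 200 nmole of a random double-stranded 16-mer DNA library in Tris/NaCl/DTT/glycerol buffer at room temperature for 30 min, then washed, crosslinked with 0.1% formaldehyde, proximity-ligated with BsaI/T4 ligase (1 h, 37 °C), PCR-amplified and sequenced on an Illumina NextSeq500.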

For the next assay, the target named is T2, ELK1 (Homo sapiens, UniProt P19419 1-428).
T2 sequence: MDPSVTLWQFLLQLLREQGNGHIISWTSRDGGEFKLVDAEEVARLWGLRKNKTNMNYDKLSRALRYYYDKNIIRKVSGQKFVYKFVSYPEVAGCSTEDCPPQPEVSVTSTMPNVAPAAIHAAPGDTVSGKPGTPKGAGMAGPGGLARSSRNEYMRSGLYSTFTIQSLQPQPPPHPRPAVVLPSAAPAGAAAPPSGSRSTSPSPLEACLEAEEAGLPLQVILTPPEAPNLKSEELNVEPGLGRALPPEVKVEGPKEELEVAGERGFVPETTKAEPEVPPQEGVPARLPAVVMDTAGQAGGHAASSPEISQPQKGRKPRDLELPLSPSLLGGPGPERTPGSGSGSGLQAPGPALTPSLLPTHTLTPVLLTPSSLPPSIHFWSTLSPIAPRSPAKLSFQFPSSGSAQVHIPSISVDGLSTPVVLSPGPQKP
Summed up: as §1

Another assay has as its target T3, GABPA (Homo sapiens, UniProt Q06546 1-454).
T3 sequence: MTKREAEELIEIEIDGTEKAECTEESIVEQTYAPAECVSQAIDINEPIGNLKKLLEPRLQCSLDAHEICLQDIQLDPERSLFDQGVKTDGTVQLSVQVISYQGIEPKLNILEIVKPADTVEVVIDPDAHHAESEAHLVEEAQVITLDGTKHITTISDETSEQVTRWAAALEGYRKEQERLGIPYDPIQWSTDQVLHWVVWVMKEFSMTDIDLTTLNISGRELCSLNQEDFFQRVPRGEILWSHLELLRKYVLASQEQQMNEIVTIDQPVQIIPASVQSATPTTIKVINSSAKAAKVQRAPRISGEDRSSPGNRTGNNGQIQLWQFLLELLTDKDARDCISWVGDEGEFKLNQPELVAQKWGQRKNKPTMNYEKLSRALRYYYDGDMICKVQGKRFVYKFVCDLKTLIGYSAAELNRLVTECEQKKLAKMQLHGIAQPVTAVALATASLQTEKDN
Summed up: as §1

The target in the next assay is T4, ERG (Homo sapiens, UniProt P11308 1-479).
T4 sequence: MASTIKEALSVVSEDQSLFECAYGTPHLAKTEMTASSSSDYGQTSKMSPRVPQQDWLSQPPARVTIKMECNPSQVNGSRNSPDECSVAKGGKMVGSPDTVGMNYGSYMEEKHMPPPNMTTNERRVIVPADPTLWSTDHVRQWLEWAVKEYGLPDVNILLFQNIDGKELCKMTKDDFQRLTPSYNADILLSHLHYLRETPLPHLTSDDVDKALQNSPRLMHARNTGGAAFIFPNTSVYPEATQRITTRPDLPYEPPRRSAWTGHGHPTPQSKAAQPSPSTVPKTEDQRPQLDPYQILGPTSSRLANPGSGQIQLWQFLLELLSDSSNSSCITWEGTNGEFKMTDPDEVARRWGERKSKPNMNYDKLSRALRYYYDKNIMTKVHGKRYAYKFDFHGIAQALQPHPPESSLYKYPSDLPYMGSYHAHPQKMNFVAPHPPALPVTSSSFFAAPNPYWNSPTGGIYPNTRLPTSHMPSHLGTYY
In outline: as §1

Another assay deals with ELF1 (Homo sapiens, UniProt P32519 1-619). In outline: as §1
The next assay addresses T5, EHF (Homo sapiens, UniProt Q9NZC4 1-300).
T5 sequence: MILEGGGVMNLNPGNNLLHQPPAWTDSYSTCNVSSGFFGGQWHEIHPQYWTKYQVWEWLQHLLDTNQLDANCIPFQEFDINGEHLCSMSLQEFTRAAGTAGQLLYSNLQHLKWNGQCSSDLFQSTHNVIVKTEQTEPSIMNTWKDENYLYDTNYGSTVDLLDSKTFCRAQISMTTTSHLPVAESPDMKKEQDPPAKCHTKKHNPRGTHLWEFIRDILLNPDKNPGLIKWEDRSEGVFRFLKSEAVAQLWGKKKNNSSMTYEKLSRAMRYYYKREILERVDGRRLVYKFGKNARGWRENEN
In outline:
as §1

The target in a further assay is SPI1 (Homo sapiens, UniProt P17947 1-270). Summed up: as §1
The target of another assay is SPIB (Homo sapiens, UniProt Q01892 1-262). In outline: as §1
A further assay has as its target T6, ELK3 (Homo sapiens, UniProt P41970 1-407).
T6 sequence: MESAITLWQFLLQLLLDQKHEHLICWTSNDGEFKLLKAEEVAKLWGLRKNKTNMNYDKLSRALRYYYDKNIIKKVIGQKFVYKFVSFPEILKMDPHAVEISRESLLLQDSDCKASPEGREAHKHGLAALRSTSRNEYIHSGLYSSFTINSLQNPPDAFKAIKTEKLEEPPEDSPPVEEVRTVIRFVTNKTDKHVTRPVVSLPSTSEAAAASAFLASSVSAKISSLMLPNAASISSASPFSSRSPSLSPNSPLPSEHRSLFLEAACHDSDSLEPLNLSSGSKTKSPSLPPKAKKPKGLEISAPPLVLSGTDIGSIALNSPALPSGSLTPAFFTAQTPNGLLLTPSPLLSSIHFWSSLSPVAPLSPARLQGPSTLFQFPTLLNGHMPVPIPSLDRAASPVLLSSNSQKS
In outline:
as §1

SPIB, sequence (Q01892 whole entry): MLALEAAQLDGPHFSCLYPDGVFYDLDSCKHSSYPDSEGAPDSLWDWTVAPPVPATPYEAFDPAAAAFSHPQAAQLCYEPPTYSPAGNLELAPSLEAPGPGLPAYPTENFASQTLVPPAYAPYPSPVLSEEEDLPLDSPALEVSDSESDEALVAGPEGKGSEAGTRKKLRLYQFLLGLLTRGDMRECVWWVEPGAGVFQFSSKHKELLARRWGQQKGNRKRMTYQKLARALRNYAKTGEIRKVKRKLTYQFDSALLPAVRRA
ELF1, sequence (P32519 whole entry): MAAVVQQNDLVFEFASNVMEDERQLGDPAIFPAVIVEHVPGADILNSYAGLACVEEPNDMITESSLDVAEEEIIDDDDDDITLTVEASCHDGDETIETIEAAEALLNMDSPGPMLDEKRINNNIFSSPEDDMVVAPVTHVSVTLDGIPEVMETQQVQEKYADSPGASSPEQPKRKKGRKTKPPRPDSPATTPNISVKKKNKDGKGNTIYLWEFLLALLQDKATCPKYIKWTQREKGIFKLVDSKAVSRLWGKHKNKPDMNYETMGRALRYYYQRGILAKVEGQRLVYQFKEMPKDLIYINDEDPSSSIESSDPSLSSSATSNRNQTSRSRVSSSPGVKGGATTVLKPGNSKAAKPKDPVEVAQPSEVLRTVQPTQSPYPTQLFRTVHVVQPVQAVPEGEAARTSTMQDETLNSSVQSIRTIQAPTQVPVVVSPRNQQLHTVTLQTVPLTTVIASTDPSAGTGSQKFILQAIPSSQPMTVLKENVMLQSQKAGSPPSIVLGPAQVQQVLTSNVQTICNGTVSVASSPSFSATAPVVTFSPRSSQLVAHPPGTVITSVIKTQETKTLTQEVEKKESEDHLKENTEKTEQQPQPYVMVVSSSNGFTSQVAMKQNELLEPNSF

Regarding TAATTA, the binding signal with FLI1 was 1.24 fold enrichment (6-mer frequency, TF over GST control); with ELK1, 1.2 fold enrichment (6-mer frequency, TF over GST control); with GABPA, 1.23 fold enrichment (6-mer frequency, TF over GST control); in the assay with ERG, 1.3 fold enrichment (6-mer frequency, TF over GST control); with ELF1, 1.3 fold enrichment (6-mer frequency, TF over GST control); with EHF, 1.22 fold enrichment (6-mer frequency, TF over GST control). Besides, the binding signal was 1.25 fold enrichment (6-mer frequency, TF over GST control) with SPI1; 1.27 fold enrichment (6-mer frequency, TF over GST control) with SPIB; 1.24 fold enrichment (6-mer frequency, TF over GST control) with ELK3.
TGTTAT: the binding signal is 1.37 fold enrichment (6-mer frequency, TF over GST control) in the assay with FLI1; 1.27 fold enrichment (6-mer frequency, TF over GST control) with ELK1; 1.36 fold enrichment (6-mer frequency, TF over GST control) in the assay with GABPA; 1.41 fold enrichment (6-mer frequency, TF over GST control) with ERG; 1.29 fold enrichment (6-mer frequency, TF over GST control) with ELF1; 1.35 fold enrichment (6-mer frequency, TF over GST control) in the assay with EHF. For the same sequence, the binding signal was 1.38 fold enrichment (6-mer frequency, TF over GST control) in the assay with SPI1; 1.31 fold enrichment (6-mer frequency, TF over GST control) in the assay with SPIB; 1.24 fold enrichment (6-mer frequency, TF over GST control) with ELK3.
Regarding TTCAAC, the binding signal is 1.3 fold enrichment (6-mer frequency, TF over GST control) with FLI1; 1.31 fold enrichment (6-mer frequency, TF over GST control) with ELK1; 1.24 fold enrichment (6-mer frequency, TF over GST control) with GABPA; 1.26 fold enrichment (6-mer frequency, TF over GST control) with ERG; 1.33 fold enrichment (6-mer frequency, TF over GST control) with ELF1; 1.32 fold enrichment (6-mer frequency, TF over GST control) in the assay with EHF. Further, the binding signal in the assay with SPI1 was 1.28 fold enrichment (6-mer frequency, TF over GST control); with SPIB it was 1.38 fold enrichment (6-mer frequency, TF over GST control); with ELK3, 1.29 fold enrichment (6-mer frequency, TF over GST control).
Regarding TAATGC, the binding signal in the assay with FLI1 was 1.26 fold enrichment (6-mer frequency, TF over GST control); with ELK1, 1.22 fold enrichment (6-mer frequency, TF over GST control); with GABPA it was 1.26 fold enrichment (6-mer frequency, TF over GST control); with ERG, 1.18 fold enrichment (6-mer frequency, TF over GST control); with ELF1, 1.16 fold enrichment (6-mer frequency, TF over GST control); with EHF it was 1.22 fold enrichment (6-mer frequency, TF over GST control). The binding signal with SPI1 is 1.1 fold enrichment (6-mer frequency, TF over GST control); with SPIB it was 1.24 fold enrichment (6-mer frequency, TF over GST control); with ELK3, 1.29 fold enrichment (6-mer frequency, TF over GST control).
Take ATCCTT: the binding signal in the assay with FLI1 was 1.72 fold enrichment (6-mer frequency, TF over GST control); with ELK1, 1.62 fold enrichment (6-mer frequency, TF over GST control); with GABPA it was 1.64 fold enrichment (6-mer frequency, TF over GST control); in the assay with ERG, 1.78 fold enrichment (6-mer frequency, TF over GST control); in the assay with ELF1, 1.6 fold enrichment (6-mer frequency, TF over GST control); with EHF it was 1.68 fold enrichment (6-mer frequency, TF over GST control). Moreover, the binding signal is 1.7 fold enrichment (6-mer frequency, TF over GST control) with SPI1; 1.67 fold enrichment (6-mer frequency, TF over GST control) in the assay with SPIB; 1.68 fold enrichment (6-mer frequency, TF over GST control) in the assay with ELK3.
As for CTTCGT, the binding signal is 1.34 fold enrichment (6-mer frequency, TF over GST control) in the assay with FLI1; 1.45 fold enrichment (6-mer frequency, TF over GST control) with ELK1; 1.38 fold enrichment (6-mer frequency, TF over GST control) with GABPA; 1.3 fold enrichment (6-mer frequency, TF over GST control) with ERG; 1.3 fold enrichment (6-mer frequency, TF over GST control) with ELF1; 1.36 fold enrichment (6-mer frequency, TF over GST control) with EHF. In addition, the binding signal with SPI1 is 1.39 fold enrichment (6-mer frequency, TF over GST control); in the assay with SPIB it was 1.32 fold enrichment (6-mer frequency, TF over GST control); with ELK3, 1.4 fold enrichment (6-mer frequency, TF over GST control).
Take TTCGAA: the binding signal is 1.14 fold enrichment (6-mer frequency, TF over GST control) in the assay with FLI1; 1.2 fold enrichment (6-mer frequency, TF over GST control) with ELK1; 1.19 fold enrichment (6-mer frequency, TF over GST control) in the assay with GABPA; 1.19 fold enrichment (6-mer frequency, TF over GST control) with ERG; 1.28 fold enrichment (6-mer frequency, TF over GST control) in the assay with ELF1; 1.12 fold enrichment (6-mer frequency, TF over GST control) with EHF. The binding signal in the assay with SPI1 was 1.14 fold enrichment (6-mer frequency, TF over GST control); with SPIB it was 1.12 fold enrichment (6-mer frequency, TF over GST control); with ELK3 it was 1.33 fold enrichment (6-mer frequency, TF over GST control).
